Assay outcomes as filed in PubChem.
SMN2 splice enh: SMN2 splice variant enhancement; HEK293 SMN2-luciferase splicing reporter, luminescence, 30-36 h; Potency, µM (doses to about 46.1 µM), usual class: activators; actives 2.8% (n = 210,000); AID 1458; also: nearly all actives have a fitted effect of over 55% in size
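HEK293 cells carry an SMN2 […]–luciferase reporter in which exon 7 inclusion puts luciferase in frame. Cells were plated 10-12 h before compound addition, then incubated 30-36 h at 37C. ONE-Glo luminescence was read; sodium butyrate at 4.5 mM final served as control.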
ELG1 genotox: genotoxicity induction in ELG1-luciferase HEK293T cells; HEK293T ELG1-luciferase reporter, luminescence, 16 h; Potency, µM (series often up to 46 µM), actives largely listed as activators; actives 1.3% (n = 330,000); also: nearly all actives have a fitted effect of over 60% in size
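Screening used a luciferase reporter fused to human ELG1 in HEK293T cells. Luminescence was read on a CCD plate imager after 16 hr exposure and 30 min ONE-Glo incubation.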
FLuc counter: counter-screen for miR-21 project: firefly luciferase inhibitors or activators; Potency, µM (highest dose often 57.5 µM), hits mostly inhibitors; P08659; purified FLuc, Km substrates, luminescence inhibition; actives 6.9% (n = 360,000); AID 588342; also: nearly all actives have a fitted effect of over 55% in size
Target sequence (P08659 whole entry, looked up): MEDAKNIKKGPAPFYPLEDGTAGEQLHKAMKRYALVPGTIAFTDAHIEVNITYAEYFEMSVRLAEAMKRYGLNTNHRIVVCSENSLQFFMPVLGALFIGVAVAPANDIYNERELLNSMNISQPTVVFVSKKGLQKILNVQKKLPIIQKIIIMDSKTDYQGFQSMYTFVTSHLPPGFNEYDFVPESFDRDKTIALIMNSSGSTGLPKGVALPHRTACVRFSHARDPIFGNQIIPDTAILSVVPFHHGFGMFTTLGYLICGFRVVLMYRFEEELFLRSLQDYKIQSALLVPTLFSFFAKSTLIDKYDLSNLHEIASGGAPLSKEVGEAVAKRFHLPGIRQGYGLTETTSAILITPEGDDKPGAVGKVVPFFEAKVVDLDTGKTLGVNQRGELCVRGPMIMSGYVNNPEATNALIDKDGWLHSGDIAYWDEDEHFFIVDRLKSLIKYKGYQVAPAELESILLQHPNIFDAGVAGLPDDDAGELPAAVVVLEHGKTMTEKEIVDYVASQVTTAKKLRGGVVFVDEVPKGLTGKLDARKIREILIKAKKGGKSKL
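Purified P. pyralis luciferase, 10 nM final, with Km-level 10 uM D-luciferin and 10 uM ATP in 50 mM Tris acetate pH 7.5, 10 mM Mg acetate, 0.01% Tween-20, 0.05% BSA; 6-point qHTS titration about 60 µM downward; luminescence read.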
NPC1 prom act: activates the NPC1 promoter; Potency, µM (series often up to 9.22 µM), hits mostly activators; Huh7 NPC1 promoter luciferase reporter, 24 h; AID 485313; actives 2.4% (n = 320,000); also: nearly all actives have a fitted effect of over 60% in size
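NPC1 promoter–luciferase Huh7 cells; 24 h compound; luminescence.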
KinaseGlo FLuc: Kinase-Glo luciferase inhibition (counter-screen). Kinase-Glo luciferase, ATP luminescence, 8 min. Q27757. Potency, µM (top dose mostly 38.3 µM), most hits filed as inhibitors. actives 0.28% (n = 200,000). AID 1379; also: nearly all actives have a fitted effect of over 60% in size
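Recombinant Kinase-Glo luciferase, 10 uM ATP (linear range), luciferin; imidazole pH 7.2 / KCl / MgCl2 / Tween / BSA buffer; 8 min RT; luminescence.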
Rab9 prom act: Rab9 promoter activation; Huh7 Rab9 promoter-luciferase reporter, luminescence, 24 h; Potency, µM (top dose mostly 9.22 µM), usual class: activators; actives 2.8% (n = 320,000); AID 485297; also: nearly all actives have a fitted effect of over 60% in size
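Cells were plated at 1500 per well in reduced-serum medium with 10% FBS and left 2 h. Compound in DMSO was then added for 24 h at 37 °C. Reporter signal was read by luminescence after 10 min with luciferase detection reagent.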
Each line names hits and unclear results; the compound was inactive in the other large screens. Only some compounds are listed: those with a hit (about 7.5% of all), similar ones and a draw of the others. Calls follow the shape of the dose curve; as a rule, active = well fitted curve in the direction sought with a large enough effect; inconclusive = small, poorly fitted or top-dose-only effect, or another doubt; inactive = no such curve, though single readings can be large; an effect the other way counts as inactive or inconclusive.

CC(=O)Nc1nnc(SCC(=O)NC(C)(C)C)s1	none
COC(=O)c1sccc1NC(=O)Nc1ccc(C)cc1	ELG1 genotox inconclusive, FLuc counter 1.7µM (no result: SMN2 splice enh, KinaseGlo FLuc)
CCOC(=O)C(C(=O)OCC)N(C#N)c1nc(OC)nc(N(C)C)n1	SMN2 splice enh 3.16µM
CCC(=O)NC(=S)Nc1ccc(-c2nc3ccc(C)cc3s2)cc1	ELG1 genotox inconclusive, FLuc counter 16.9µM, NPC1 prom act 0.794µM, Rab9 prom act 0.447µM (no result: SMN2 splice enh, KinaseGlo FLuc)
C=CCn1c(-c2ccc(OC)cc2)nc2ccccc21	SMN2 splice enh inconclusive, FLuc counter 13µM
O=C(c1cccc(S(=O)(=O)N2CCCC2)c1)N1CCN(Cc2ccccc2)CC1	none (no result: SMN2 splice enh, KinaseGlo FLuc)
CCC(C)(C)c1ccc(Oc2cccc(C(=O)O)c2)cc1	FLuc counter inconclusive, NPC1 prom act 1.8µM, Rab9 prom act inconclusive
O=C(Nc1cccc(-c2nnc(-c3ccccc3)o2)c1)c1ccco1	none
COC(=O)c1sccc1NC(=O)Nc1ccc(F)cc1F	FLuc counter 21µM (no result: SMN2 splice enh, KinaseGlo FLuc)
Cc1cccc(-n2cnc(C(=O)NC3CCCCCC3)c2)n1	SMN2 splice enh inconclusive, ELG1 genotox inconclusive, FLuc counter 15µM, NPC1 prom act 2.5µM, Rab9 prom act 3.5µM
Cc1ccc(NC(=S)c2ccc(N(C)C)cc2)cc1	SMN2 splice enh 4.5µM, ELG1 genotox 3.7µM, FLuc counter 1.7µM, NPC1 prom act 0.89µM, Rab9 prom act 1.3µM
CC1=C(C#N)C(/C=N/OCc2ccc(F)cc2Cl)CC(=O)N1 (centres undefined)	none
N/N=C(/Cc1nc2ccccc2[nH]1)c1ccc([N+](=O)[O-])cc1	SMN2 splice enh inconclusive, FLuc counter 12µM
COc1ccc(-c2oc3ncn4nc(-c5ccccc5Cl)nc4c3c2-c2ccc(OC)cc2)cc1	none (no result: ELG1 genotox, NPC1 prom act, KinaseGlo FLuc, Rab9 prom act)
C#CCOCCOCCOCCNc1nc(N2CCN(C(=O)[C@H](CCCN=C(N)N)n3cc(C(N)[C@@H](C)CC)nn3)CC2)nc(N2CCN(C(=O)[C@H](CC(N)=O)n3cc([C@@H](N)CC(N)=O)nn3)CC2)n1 (some centres undefined)	none (no result: SMN2 splice enh, FLuc counter, NPC1 prom act, KinaseGlo FLuc, Rab9 prom act)
CCn1c(=NC(=O)c2ccc3c(c2)OCCO3)sc2c(C)ccc(OC)c21	FLuc counter 1.9µM (no result: SMN2 splice enh, ELG1 genotox, NPC1 prom act, KinaseGlo FLuc, Rab9 prom act)
Cc1ccc(C(=O)Nc2nc(=O)n(C)s2)cc1	SMN2 splice enh inconclusive, ELG1 genotox inconclusive, FLuc counter 2.1µM, NPC1 prom act 3.2µM, Rab9 prom act 2.8µM
O=C(Nc1cccc(-c2cn3ccccc3n2)c1)C1CC1	SMN2 splice enh inconclusive, ELG1 genotox inconclusive, FLuc counter 13µM
CCOc1ccc(Cl)cc1S(=O)(=O)n1nnc2ccccc21	SMN2 splice enh 25.1µM
COc1ccc(-n2c(=O)c3ccccc3n(CC(=O)NCCc3ccc(OC)c(OC)c3)c2=O)cc1	none (no result: ELG1 genotox, NPC1 prom act, KinaseGlo FLuc, Rab9 prom act)
Cc1ccc(OCc2cc(C(=O)N3CCN(C)C[C@@H]3c3ccccc3)no2)cc1C	ELG1 genotox inconclusive, FLuc counter 21.3µM, NPC1 prom act 2.82µM, Rab9 prom act 2.51µM (no result: SMN2 splice enh, KinaseGlo FLuc)
O=C(CSc1nnc(NC(=O)c2ccccc2Cl)s1)Nc1ccc2c(c1)oc1ccccc12	SMN2 splice enh 35µM, ELG1 genotox inconclusive, FLuc counter 0.95µM, NPC1 prom act 3.5µM, Rab9 prom act inconclusive
COc1ccc(-c2noc(CSc3nc4ccccc4[nH]3)n2)cc1	none (no result: ELG1 genotox, NPC1 prom act, KinaseGlo FLuc, Rab9 prom act)
COc1ccc(-c2oc3cc(OC)ccc3c(=O)c2O)cc1	none (no result: SMN2 splice enh, ELG1 genotox, FLuc counter, NPC1 prom act, Rab9 prom act)
CCOc1ccc(-c2cc(C(F)(F)F)c(C#N)c(SCC(=O)Nc3ccccc3)n2)cc1	none (no result: ELG1 genotox, NPC1 prom act, KinaseGlo FLuc, Rab9 prom act)
COC(OC)c1ccnc(-c2ccc(OC(=O)c3cccs3)cc2)n1	FLuc counter 21µM
CC(C)Oc1ccc(C2CC(=O)N(c3ccc(C(=O)O)cc3)C2=O)cc1 (centres undefined)	none (no result: SMN2 splice enh)
Cc1ccn2cc(-c3ccc(NC(=O)c4ccco4)cc3)nc2c1	SMN2 splice enh 4.47µM, ELG1 genotox inconclusive, FLuc counter 3.38µM, NPC1 prom act 3.16µM, Rab9 prom act 1.41µM
Cn1c(SCc2ccc(C#N)cc2Cl)nc2ccccc21	SMN2 splice enh 14.1µM, ELG1 genotox 20.6µM, FLuc counter 6.01µM, NPC1 prom act 2.24µM, Rab9 prom act 3.55µM
